# A selection: hits, their analogues and other compounds. The true share with any hit is near 19%.
# ASM inhibitor = human S-ASM enzyme inhibition | placental ASM, HMU-PC fluorogenic substrate, 60 min | Potency, µM (highest dose often 57.5 µM), for the others: at the highest dose activity change, negative = inhibition, usual class: inhibitors | 340,000 compounds, 0.006% hits | P17405; also: potency is read from the fitted curve at half-maximal effect
# Target sequence (P17405 47-631 limits assumed): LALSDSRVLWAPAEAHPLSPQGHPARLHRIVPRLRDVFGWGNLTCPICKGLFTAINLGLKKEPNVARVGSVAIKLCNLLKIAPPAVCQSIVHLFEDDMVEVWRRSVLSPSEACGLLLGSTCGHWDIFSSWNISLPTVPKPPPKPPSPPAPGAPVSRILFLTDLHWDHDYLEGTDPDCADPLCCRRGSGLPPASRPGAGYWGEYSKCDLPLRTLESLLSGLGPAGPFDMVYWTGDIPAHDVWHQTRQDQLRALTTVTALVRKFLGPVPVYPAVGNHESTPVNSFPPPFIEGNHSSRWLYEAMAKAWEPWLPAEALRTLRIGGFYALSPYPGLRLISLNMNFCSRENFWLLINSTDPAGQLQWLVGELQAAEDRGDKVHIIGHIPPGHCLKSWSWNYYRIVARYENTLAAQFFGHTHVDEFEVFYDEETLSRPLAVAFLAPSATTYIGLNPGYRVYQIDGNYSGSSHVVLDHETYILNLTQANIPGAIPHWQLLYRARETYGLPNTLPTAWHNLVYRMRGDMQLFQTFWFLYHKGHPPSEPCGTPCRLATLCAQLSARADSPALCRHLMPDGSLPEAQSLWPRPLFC
#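 HMU-PC0 cleavage (9 uM final) by human placental ASM, 60 min at 37 °C following 10 min compound exposure at RT; stopped at pH 10, fluorescence Ex 386/Em 447 nm.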
# TGFb SMAD3 inh = TGF-b pathway inhibition | HepG2 CAGA-GFP TGF-b/SMAD3 reporter, GFP fluorescence, 18 h; TGF-beta stimulated, 500 pg/mL final | Potency, µM (highest dose often 46.1 µM), for inactives: at the top dose activity, negative = inhibition, usual class: inhibitors | 410,000 compounds, 1.2% hits; also: potency is read from the fitted curve at half-maximal effect; % is scaled to controls: 0 for no effect and ±100 for the full control effect; nearly all actives have a fitted effect of over 65% in size
#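 HEPG2 CAGA-GFP, 1000 cells/well; 2 h settle, 37 C; cpd via pin tool; TGF-b 500 pg/mL final; 18 h, 37 C; GFP imaging ex488/em500-530; %Activity normalised to -TGF-b and +DMSO controls; CRC fit, curve class.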
# TDP1 cell noCPT = qHTS for Inhibitors of human tyrosyl-DNA phosphodiesterase 1 (TDP1): qHTS in cells in absence of CPT; DT40 Tdp1-/- hTDP1 cells, no CPT, ATP luminescence, 48 h; Potency, µM (top dose mostly 46.2 µM), inactives show at the top dose activity change, negative = growth inhibition, actives largely listed as inhibitors; 420,000 compounds, 15% hits; also: potency is read from the fitted curve at half-maximal effect; % is scaled to controls: 0 for no effect and ±100 for the full control effect; nearly all actives have a fitted effect of over 55% in size
#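 Luminescent ATP content (CellTiter-Glo) served as the growth readout. Knockout chicken DT40 cells expressing human TDP1 were exposed to compounds without camptothecin for a minimum 48 hr at 37 °C.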
# IL1B secr inh = inflammasome signaling inhibition, IL-1 beta readout | 360,000 compounds, 4.7% hits | THP-1 LPS/ATP IL-1B secretion, AlphaLISA, 16 h; active compounds read low | activity change, % at 57.5 µM; in the data active = activity change below about -50%; inconclusive = mostly about -30% to -49%; also: % is scaled to controls: 0 for no effect and ±100 for the full control effect
#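 THP-1 cells pretreated 1 hr with compounds (up to 57.5 uM final), then stimulated with LPS (250 ng/mL final) plus ATP (1.25 mM final); secreted IL-1B measured by AlphaLISA after 16 hr, decreased signal indicating inhibition.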
# HepG2 tox = HepG2 cytotoxicity, counter-screen for TGF-b inhibitors. Potency, µM (titrated, usually from 46.1 µM), for inactives: at the highest dose activity change, negative = cytotoxicity, usual class: cytotoxic. AID 588856. 410,000 compounds, 0.76% hits. HepG2 CAGA-GFP viability, ATP luminescence, 18 h; also: potency is read from the fitted curve at half-maximal effect
#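 HepG2 CAGA-GFP cells (1000/well, DMEM with 1% FBS) received compound, then TGF-beta at 500 pg/mL final, and were incubated 18 hours at 37 degrees C. Viability was read by CellTiter-Glo luminescence. Media-only wells were set as complete cell-killing and DMSO as no toxicity.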
# TDP1 cell CPT = growth inhibition of DT40 Tdp1-/-;hTDP1 cells with camptothecin (screen for TDP1 inhibitors); 420,000 compounds, 12% hits; AID 686979; Potency, µM (doses to about 46.2 µM), for the others: top-dose activity change, negative = growth inhibition, actives largely listed as inhibitors; chicken DT40 Tdp1-/-;hTDP1 cells + 20 nM CPT, ATP luminescence, 48 h; also: potency is read from the fitted curve at half-maximal effect; % is scaled to controls: 0 for no effect and ±100 for the full control effect; nearly all actives have a fitted effect of over 55% in size
#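 Cell growth measured by CellTiter-Glo luminescence after a minimum 48 h, 37 C compound exposure with 20 nM CPT in Tdp1-knockout DT40 cells stably expressing hTDP1, seeded 400/well; qHTS titration format.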
# Starred values were filed as active, the others as inactive; ? = inconclusive; · = no result shown; [ ] = another dose, or the depositor's remark. Unless noted, calls follow the shape of the dose curve; as a rule, active = well fitted curve in the direction sought with a large enough effect; inconclusive = small, poorly fitted or top-dose-only effect, or another doubt; inactive = no such curve, though single readings can be large; an effect the other way counts as inactive or inconclusive.
SMILES,ASM inhibitor,TGFb SMAD3 inh,TDP1 cell noCPT,IL1B secr inh,HepG2 tox,TDP1 cell CPT
O=C(CN1Cc2ccccc2OC(c2ccsc2)C1)N1CCC(c2nc3ccccc3[nH]2)CC1 (stereo not given),·,·,?,·,·,4%[9.04 µM]
Cc1cc(NC(=O)c2cnc3c(-c4ccccc4)c(C)nn3c2C)ccc1Br,·,11%,?,·,-3%,?
O=C(NC(=S)Nc1ccc(CN2CCOCC2)cc1)c1ccc([N+](=O)[O-])cc1Cl,5%,1%,26µM*,1,2%,1%
Cc1ccc(Nc2ncnc3sccc23)c(C)c1,0%,-17%,?,-15,-29%,-21%
COc1cccc(/C=C2\SC(=S)N(C(Cc3ccccc3)C(=O)O)C2=O)c1 (stereo not given),-1%,-20%,0%,26,-16%,14%
C=C(C)C1CC=C(CN2CCC(O)CC2)CC1 (stereo not given),-1%,-4%,1%,-3,0%,-21%
Cc1cc(NC(=S)NC(=O)/C=C/c2ccc(S(=O)(=O)N3CCOCC3)cc2)ccc1Br,-17%,-10%,15µM*,-88*,-10%,?
O=C(CN1C(=O)S/C(=C/c2ccc(N3CCOCC3)cc2)C1=O)N1CCOCC1,4%,-4%,-12%,6,-4%,-19%
CCNC(=O)N1CCOCC1,6%,-6%,6.3µM*,-7,0%,0%
CCn1c(=O)cc(OCC(=O)N2CCN(c3ccc(C)cc3)C(C)C2)c2ccccc21 (stereo not given),·,?,6.5µM*,·,-41%,7.3µM*
N#Cc1ccc(Nc2nc(-c3ccccc3)c(C(=O)c3ccccc3)s2)cc1,·,?,23µM*,-52*,11µM*,18µM*
CCn1c2ccccc2c2cc(NC(=O)CNCc3ccccc3OC)ccc21,-11%,?,5.8µM*,6,-60%,5.2µM*
CCOC(=O)Cc1csc(NC(=O)c2ccc(C)cc2)n1,6%,-15%,?,15,-33%,-16%
O=C(C[C@H]1CC[C@@H]2[C@H](COC[C@H](O)CN2Cc2cccc(C(F)(F)F)c2)O1)NCCc1ccccc1,·,·,13µM*,-16,·,21µM*
CCCN(Cc1cccs1)C(=O)Nc1cc(Cl)c(OC)cc1OC,·,16%,?,·,11%,?
COC(CN(C)C(=O)c1ccc2c(c1)NC(=O)c1ccccc1S2)OC,1%,-4%,-13%,5,-9%,-3%
Nc1ccc2c(c1)C(=O)N(c1cccc3ccccc13)C2=O,6%,7%,-25%,-11,-2%,0%
CCOC(=O)c1c(N)sc2c1CCC(CC)C2 (stereo not given),-2%,1%,-16%,-13,-7%,1%
COc1cccc(CNC2CCCCCCC2)c1OC,1%,-1%,-19%,-13,-10%,7%
Cc1cc(Cl)cc(Cl)c1CNc1c([N+](=O)[O-])c(=O)oc2ccccc12,-8%,?,16µM*,11,3%,?
CC(C)C(=O)Nc1c(-c2ccccc2Cl)c(=O)c2ccccc2n1C,3%,1%,0%,13,2%,?
O=C(CCCCCCC(=O)Nc1ccccc1)NO,-1%,56%,0.6µM*,·,·,0.42µM*
